Data on 13 compounds can be found in PubChem BioAssay (NCI).

Some test systems named below: T-47D breast; BT-549 breast; MDA-MB-435 melanoma; SW-620 colon; MCF7 breast; HCT-116 colon; HCC-2998 colon; KM12 colon.
Holding throughout (test): NCI-60 one-dose screen, 48 h (100 = growth as untreated, 0 = no growth, -100 = all killed)
Common to all, as to conditions: 10 µM unless noted

“And” between values parts separate entries of the source, which are not always exact repeats. Equal values may be shown once. This is part of a sample that, as a whole, favours compounds with a hit. Of some 83,000 tested, about 20% had one in any assay.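 How to read the values: 0–100, growth inhibition (40 = 60% inhibited); 0, no net growth; -100 to 0, cell death (-40 = 40% of starting cells died; -100 = all dead).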 The source made the active and inactive calls. The calls were made as follows: active = growth percent below 10; inactive = the rest.

Take `O=C1C=CC(n2cc(F)c(=O)[nH]c2=O)O1` (centres undefined): the growth in the assay on T-47D breast is 65.5% (inactive); with BT-549 breast it was 43% (inactive); with MDA-MB-435 melanoma, 46.4% (inactive); with SW-620 colon, 79.7% (inactive); in the assay on MCF7 breast, 30.1% (inactive); with HCT-116 colon, 40% (inactive). For the same compound, the growth was 22.3% (inactive) in the assay with HCC-2998 colon and 51.6% (inactive) in the assay on KM12 colon.
`CCCCC/C(C)=N\NC(N)=S`: the growth in the assay with T-47D breast was 33.6% (inactive); in the assay on BT-549 breast, 96.7% (inactive); in the assay with MDA-MB-435 melanoma it was 84.4% (inactive); with SW-620 colon, 67.5% (inactive); with MCF7 breast, 19.6% (inactive); with HCT-116 colon, 11.7% (inactive). Further, the growth is 97.8% (inactive) in the assay on HCC-2998 colon and 93.5% (inactive) in the assay on KM12 colon.
For the compound `NNC(=O)Nc1ccccc1`, the growth with T-47D breast was 109% (inactive); with BT-549 breast it was 104% (inactive); with MDA-MB-435 melanoma it was 103% (inactive); in the assay with SW-620 colon it was 101% (inactive); with MCF7 breast, 89.3% (inactive); in the assay with HCT-116 colon, 101% (inactive). Moreover, the growth in the assay with HCC-2998 colon is 113% (inactive); with KM12 colon it was 99.1% (inactive).
For the compound `COc1ccccc1OCC(O)CO` (centres undefined), the growth in the assay on T-47D breast was 91.4% (inactive) and 105% (inactive); in the assay on BT-549 breast, 107% (inactive); in the assay with MDA-MB-435 melanoma, 76.7% (inactive) and 96.1% (inactive); in the assay with SW-620 colon it was 101% (inactive) and 109% (inactive); with MCF7 breast it was 94.1% (inactive) and 105% (inactive); in the assay on HCT-116 colon, 106% (inactive) and 102% (inactive). Moreover, the growth was 95% (inactive) and 86.1% (inactive) with HCC-2998 colon; 98% (inactive) and 108% (inactive) with KM12 colon.
For the compound `CC1NC(C)c2ccc3ccccc3c2O1` (centres undefined), the growth is 108% (inactive) in the assay on T-47D breast; 107% (inactive) in the assay on BT-549 breast; 111% (inactive) with MDA-MB-435 melanoma; 111% (inactive) in the assay with SW-620 colon; 92% (inactive) with MCF7 breast; 102% (inactive) with HCT-116 colon. Also, the growth with HCC-2998 colon was 110% (inactive); in the assay with KM12 colon, 111% (inactive).
For `Oc1cccnc1CN1CCOCC1`, the growth with T-47D breast is 93.1% (inactive); in the assay with BT-549 breast, 118% (inactive) and 115% (inactive); with MDA-MB-435 melanoma it was 109% (inactive) and 99.3% (inactive); in the assay on SW-620 colon, 109% (inactive) and 101% (inactive); with MCF7 breast, 95.2% (inactive) and 90.7% (inactive); in the assay on HCT-116 colon, 104% (inactive) and 103% (inactive). For the same compound, the growth in the assay with HCC-2998 colon was 102% (inactive) and 99.6% (inactive); with KM12 colon, 112% (inactive) and 108% (inactive).
As to `Cc1c(O)nc(N)[nH]c1=O`, the growth in the assay with T-47D breast is 114% (inactive); in the assay with BT-549 breast, 116% (inactive); in the assay on MDA-MB-435 melanoma, 103% (inactive); in the assay on SW-620 colon, 102% (inactive); in the assay with MCF7 breast, 99% (inactive); in the assay with HCT-116 colon it was 103% (inactive). The growth was 92.8% (inactive) in the assay with HCC-2998 colon and 106% (inactive) with KM12 colon.
As to `CCOC(=O)c1ccc(C(=N)N)cc1`, the growth is 105% (inactive) in the assay with T-47D breast; 119% (inactive) with BT-549 breast; 109% (inactive) with MDA-MB-435 melanoma; 102% (inactive) with SW-620 colon; 95.3% (inactive) in the assay on MCF7 breast; 106% (inactive) in the assay with HCT-116 colon. The growth is 103% (inactive) with HCC-2998 colon and 109% (inactive) in the assay with KM12 colon.
`O=C(c1ccccc1)C1(Br)CCCCC1`: the growth was 94.7% (inactive) with T-47D breast; 105% (inactive) in the assay with BT-549 breast; 105% (inactive) with MDA-MB-435 melanoma; 105% (inactive) in the assay on SW-620 colon; 96% (inactive) with MCF7 breast; 104% (inactive) with HCT-116 colon. Further, the results for the growth in the assay with HCC-2998 colon and in the assay with KM12 colon were 101% (inactive) and 104% (inactive), respectively.
Turning to `COC(=O)c1nc(N)nc(C(=O)OC)c1C(=O)c1ccc(F)cc1`, the growth was 105% (inactive) with T-47D breast; 120% (inactive) in the assay with BT-549 breast; 107% (inactive) in the assay with MDA-MB-435 melanoma; 110% (inactive) in the assay with SW-620 colon; 97.1% (inactive) with MCF7 breast; 110% (inactive) in the assay on HCT-116 colon. The growth is 110% (inactive) with HCC-2998 colon and 107% (inactive) with KM12 colon.
As for `CNc1ccc(Cl)cc1S(=O)(=O)c1ccccc1[N+](=O)[O-]`, the growth with T-47D breast was 85.5% (inactive) and 69.2% (inactive); with BT-549 breast, 79.5% (inactive) and 86.9% (inactive); in the assay on MDA-MB-435 melanoma, 49.6% (inactive) and 6.48% (active); in the assay with SW-620 colon, 108% (inactive) and 105% (inactive); with MCF7 breast, 94.3% (inactive) and 89.9% (inactive); in the assay with HCT-116 colon, 107% (inactive) and 90.2% (inactive). Further, the growth in the assay on HCC-2998 colon was 109% (inactive); in the assay with KM12 colon, 75% (inactive) and 95.3% (inactive).
With `CC(=O)Nc1ccc2oc(=O)ccc2c1`, the growth was 85.3% (inactive) in the assay on T-47D breast; 89.8% (inactive) in the assay on BT-549 breast; 105% (inactive) in the assay with MDA-MB-435 melanoma; 107% (inactive) in the assay with SW-620 colon; 110% (inactive) with MCF7 breast; 86.5% (inactive) in the assay on HCT-116 colon. Also, the growth is 110% (inactive) in the assay with HCC-2998 colon and 100% (inactive) in the assay on KM12 colon.
Regarding `O=C(O)/C=C/C=C/c1ccccc1`, the growth is 100% (inactive) and 105% (inactive) in the assay with T-47D breast; 103% (inactive) and 107% (inactive) with BT-549 breast; 105% (inactive) and 111% (inactive) in the assay with MDA-MB-435 melanoma; 104% (inactive) and 103% (inactive) with SW-620 colon; 92.9% (inactive) and 94.4% (inactive) in the assay on MCF7 breast; 101% (inactive) and 96% (inactive) in the assay on HCT-116 colon. Moreover, the growth in the assay with HCC-2998 colon was 104% (inactive); in the assay on KM12 colon it was 105% (inactive) and 103% (inactive).
